Tb PYK inh: qHTS of Trypanosoma Brucei Inhibitors | TbPYK enzyme, Kinase-Glo Plus ATP luminescence, 45 min | Potency, µM (doses to about 76.8 µM), most hits filed as inhibitors | 0.12% of 410,000 active; note: nearly all actives have a fitted effect of over 50% in size
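Luminescence from Kinase-Glo Plus, added after a 45-minute room-temperature reaction, served as the end-point read-out. The enzyme and substrate were preincubated with compound before ADP (130 uM final) initiated turnover. Concentration-effect curves came from normalized qHTS data.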
RE007 growth inh: qHTS Assay for Inhibitors of the HIV-1 protein Vpr; 0.21% of 360,000 active; Potency, µM (highest dose often 92.2 µM), most hits filed as inhibitors; S. pombe RE007 Vpr strain, BacTiter-Glo ATP luminescence, 24 h; active = well fitted falling curve with a large enough effect; inconclusive = small, poorly fitted or top-dose-only effect; inactive = no such curve, though single readings can be large or run the other way; note: nearly all actives have a fitted effect of over 50% in size
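Fission yeast RE007 carrying one integrated HIV-1 vpr copy, seeded at OD 0.01 in PMG+AL medium with 23 nL pinned compound. Grown 24 h at 30 degrees; viability read by BacTiter-Glo luminescence after 5 min.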
HCMV antiviral: qHTS Assay for inhibitors of the human cytomegalovirus (HCMV); 4.5% of 410,000 active; HFF cells, HCMV-luciferase reporter, 72 h; hits give low values; activity change, negative = inhibition, % at 57.5 µM; in the data active = activity change below about -60%; inconclusive = no clear call, values can overlap the other calls; inactive = above about -39%
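Human foreskin fibroblasts infected with luciferase-reporter HCMV at MOI 1 PFU/cell, compounds at two doses. Luciferase measured 72 h post infection; normalized to buffer-only basal and Salinomycin (10uM) controls.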
Sm TGR inh: qHTS Assay for the Inhibitors of Schistosoma Mansoni Peroxiredoxins; 3% of 360,000 active; Potency, µM (doses to about 114 µM), actives largely listed as inhibitors; purified TGR, DTNB reduction, TNB absorbance 405 nm; Schistosoma mansoni thioredoxin glutathione reductase (TGR), Q962Y6; note: nearly all actives have a fitted effect of over 60% in size
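First, TGR (20 nM dispensed) and NADPH were mixed with compound. Second, a 15 min room-temperature incubation followed. Third, further NADPH and then DTNB were added to start the reaction. Finally, TNB absorbance was monitored kinetically.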
FBPA Giardia inh: qHTS Assay for Inhibitors of Fructose-1,6-bisphosphate Aldolase from Giardia Lamblia; purified Giardia FBPA; Potency, µM (titrated, usually from 59.6 µM), most hits filed as inhibitors; 0.71% of 290,000 active; note: nearly all actives have a fitted effect of over 55% in size
Target sequence (A8B2U2 whole entry, looked up): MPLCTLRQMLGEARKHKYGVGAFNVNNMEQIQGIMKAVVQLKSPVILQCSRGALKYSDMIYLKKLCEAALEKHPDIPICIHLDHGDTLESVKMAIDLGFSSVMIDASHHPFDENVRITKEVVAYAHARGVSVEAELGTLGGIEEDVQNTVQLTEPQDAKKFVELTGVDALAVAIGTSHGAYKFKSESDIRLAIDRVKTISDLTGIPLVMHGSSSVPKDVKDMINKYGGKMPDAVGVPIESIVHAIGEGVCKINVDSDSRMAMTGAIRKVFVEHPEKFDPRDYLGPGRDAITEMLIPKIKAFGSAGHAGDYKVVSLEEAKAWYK
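Giardia FBPA (40 nM reagent) was preincubated 10 min at RT with compound (up to 57.5 uM final), then substrate plus GAPDH/TPI/NAD/arsenate coupling system with diaphorase/resazurin was added; resorufin fluorescence (525/598 nm) was read after 20 min.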
FMDV inh: High Throughput Screening for Foot and Mouth Disease Virus Antivirals; FMDV antiviral cell-based qHTS; 1.2% of 410,000 active; Potency, µM (highest dose often 57.9 µM), hits mostly inhibitors; AID 1159524, 2015; calls by dose curve; tested in HEK293T cells; note: read-out not given here; nearly all actives have a fitted effect of over 45% in size
Each line names hits and unclear results; the compound was inactive in the other large screens. An excerpt weighted towards active compounds, which were near 7.7% of everything screened. Unless noted, calls come from the whole dose curve; as a rule, active = well fitted curve in the direction sought with a large enough effect; inconclusive = small, poorly fitted or top-dose-only effect, or another doubt; inactive = no such curve, though single readings can be large; an effect the other way counts as inactive or inconclusive.

COc1ccc(C(=O)NC(=S)NNC(=O)c2cnccn2)cc1	HCMV antiviral -85, FBPA Giardia inh inconclusive
CCCC[C@]12Cc3ccccc3[C@H](O1)C1=C(O2)C(=O)c2ccccc2C1=O	none (no result: Tb PYK inh, RE007 growth inh, HCMV antiviral, FMDV inh)
CC(C)c1cc(C(=O)NCc2ccco2)no1	Sm TGR inh 50.1µM
CC(C)CC(N)c1csc(NC(=O)c2cc(C(C)(C)C)nn2Cc2ccccc2)n1 (centres undefined)	HCMV antiviral -96, FMDV inh inconclusive (no result: Sm TGR inh, FBPA Giardia inh)
O=C1c2cccc(OCC(=O)N3CCCc4ccccc43)c2CCN1Cc1cccnc1	HCMV antiviral -61.1, FMDV inh 28.2µM
Cc1cc(C)n(Cc2ccc(C(=O)O)cc2)n1	HCMV antiviral -64.8 (no result: FMDV inh)
CCC(=O)OCC(=O)[C@@]1(OC(=O)CC)[C@H](C)C[C@@H]2[C@H]3CCC4=CC(=O)C=C[C@]4(C)[C@]3(Cl)[C@@H](O)C[C@@]21C	none (no result: Tb PYK inh, RE007 growth inh, HCMV antiviral, Sm TGR inh, FMDV inh)
O=C1c2ccccc2NC(c2cn[nH]c2-c2ccc(Cl)cc2)N1O (centres undefined)	FBPA Giardia inh inconclusive, FMDV inh 14µM
COc1ccc(C(=O)C2CCCN(C(=O)c3ccccc3C(C)=O)C2)cc1F (centres undefined)	HCMV antiviral inconclusive, Sm TGR inh 40µM
C=Cc1ccc(Cn2c(C)c(C(=O)NCc3ccc(Cl)c(Cl)c3)sc2=O)cc1	HCMV antiviral inconclusive (no result: Sm TGR inh, FBPA Giardia inh)
c1ccc2c(c1)[nH]c1c(N3CCC4(CC3)OCCO4)ncnc12	FMDV inh inconclusive (no result: HCMV antiviral)
Cc1cccc(C(=O)N[C@H]2CC[C@@]34CCCN3C(=O)CCC[C@H]4[C@H]2Cc2ccccc2)c1	none (no result: Tb PYK inh, RE007 growth inh, Sm TGR inh, FBPA Giardia inh, FMDV inh)
Cc1ccc(-n2nc3c(c2NC(=O)c2ccco2)CS(=O)(=O)C3)cc1C	none (no result: FBPA Giardia inh)
Cn1nc(-c2ccc(OCC(=O)Nc3cccnc3)cc2)c2ccccc2c1=O	FMDV inh 35µM
CC(C)(CC(=O)OCC(=O)Nc1ccc(F)c(Cl)c1)CC1=NS(=O)(=O)c2ccccc2N1	FMDV inh inconclusive (no result: RE007 growth inh, FBPA Giardia inh)
CCCCNC(=O)c1ccccc1Cl	HCMV antiviral -107
Fc1ccc(NC(=S)N2CCCN(c3ccc(C(F)(F)F)cn3)CC2)c(F)c1	HCMV antiviral -80, FMDV inh inconclusive
CC(=O)N=c1scc(-c2ccccc2)n1-c1cccc(O)c1	HCMV antiviral -92
CC1CCN(c2nnc(N3CCC(C)CC3)c3ccccc23)CC1	none
O=C(CSc1ccccc1)NCc1ccco1	none
CO/N=C(/C(=O)N[C@@H]1C(=O)N2C(C(=O)O)=CCS[C@H]12)c1csc(N)n1	none (no result: RE007 growth inh, HCMV antiviral, Sm TGR inh, FBPA Giardia inh, FMDV inh)
Cc1ccc(NC(=O)CCC(=O)N/N=C/c2ccccc2O)cc1	none
O=C1CC(c2ccccc2)c2cc(O)ccc2O1 (centres undefined)	Sm TGR inh 22.4µM (no result: FMDV inh)
Cc1ccc(NC(=S)NCc2ccccc2)cc1[N+](=O)[O-]	HCMV antiviral -95.9
COC(=O)[C@]1(C)CC[C@@]2(C)CC[C@@]3(C)C4=CC=C5C(=CC(=O)C(O)=C5C)[C@@]4(C)CC[C@@]3(C)C2C1 (some centres undefined)	FMDV inh 10µM (no result: Tb PYK inh, RE007 growth inh, HCMV antiviral, Sm TGR inh)
CCOc1ccccc1NC(=O)CCNS(=O)(=O)c1ccc2c(c1)CCN2C(=O)C1CC1	none (no result: RE007 growth inh, FBPA Giardia inh)
COC(=O)Cn1cnc2c(NC(=O)c3ccccc3)ncnc21	none (no result: Tb PYK inh, RE007 growth inh, Sm TGR inh, FBPA Giardia inh, FMDV inh)
Cc1ccc(-n2[nH]c(C)c(C=Nc3ccc4[nH]c(=O)[nH]c4c3)c2=O)cc1	FMDV inh 32µM
CCn1c(-c2ccccc2F)nc2cc(NC(C)=O)cc(C(=O)N3CCCCC3c3nccn3C)c21 (centres undefined)	none (no result: Tb PYK inh, RE007 growth inh, HCMV antiviral, Sm TGR inh, FBPA Giardia inh)
O=C1C2CCCN2C(c2ccccc2)N1c1ccc(Cl)cc1 (centres undefined)	HCMV antiviral -97
CCCCc1ccc(S(=O)(=O)N[C@H]2CC[C@@]34CCCN3C(=O)CCC[C@H]4[C@H]2Cc2ccccc2)cc1	none (no result: Tb PYK inh, RE007 growth inh, Sm TGR inh, FBPA Giardia inh, FMDV inh)
O=C(Nc1ccc(N2CCOCC2)cc1)c1ccc2nc(-c3ccco3)c(-c3ccco3)nc2c1	Sm TGR inh inconclusive
O=C(Nc1cccn(Cc2c(Cl)cccc2Cl)c1=O)c1ccccc1Cl	FMDV inh inconclusive
O=C1c2cccc3cccc(c23)C(=O)N1CC1CCN(CC(O)COc2ccc3ccccc3c2)CC1 (centres undefined)	FMDV inh inconclusive (no result: FBPA Giardia inh)
COc1ccc(S(=O)(=O)N(CCc2ccccc2)CC(=O)Nc2cc(C)ccc2C)cc1	none (no result: RE007 growth inh, FBPA Giardia inh)
COc1ccc(C(=O)NCc2ccc(C)cc2)cc1S(=O)(=O)N1CCCc2ccccc21	HCMV antiviral -72.1
Cc1ccccc1CS(=O)(=O)c1ccc(C(=O)N2CCC(C)CC2)cc1[N+](=O)[O-]	HCMV antiviral inconclusive, Sm TGR inh 89µM, FMDV inh inconclusive
Cc1ccc(S(=O)(=O)N2CCn3cccc3C2C)cc1 (centres undefined)	Sm TGR inh inconclusive (no result: FBPA Giardia inh)
Cn1ncc(Cl)c1C(=O)NC(=S)Nc1sc2c(c1C#N)CCCCC2	HCMV antiviral -60.0, Sm TGR inh inconclusive
CC(=O)N1CCc2cc(S(=O)(=O)NC(C(=O)NCc3ccccc3)C(C)C)ccc21 (centres undefined)	none
CCOC(=O)[C@]12Cc3cc(Cl)ccc3[C@H]1N(C1CCCCC1)C(=O)c1cc(OC)ccc12	RE007 growth inh 63µM, HCMV antiviral -104, FMDV inh 2.2µM (no result: Sm TGR inh, FBPA Giardia inh)
O=C(CCn1nc(-c2ccc(Cl)cc2)c2ccccc2c1=O)Nc1cccnc1	HCMV antiviral -65
COc1cc(/C=N/NC(=O)Cc2ccccc2)ccc1Oc1ccc([N+](=O)[O-])cc1[N+](=O)[O-]	HCMV antiviral -62
COc1ccc(-n2c(=O)c3ccccc3n(CC(=O)NCCc3ccc(OC)c(OC)c3)c2=O)cc1	none (no result: RE007 growth inh, FBPA Giardia inh)
O=C(N/N=C/c1ccc([N+](=O)[O-])o1)c1ccc2c(c1)OCO2	HCMV antiviral -96, Sm TGR inh inconclusive
O=C(COc1ccc2c(-c3ccccc3)cc(=O)oc2c1)Nc1ccc(CN2CCOCC2)cc1	none
c1ccc(CN2CCN(c3ncnc4c3[nH]c3ccccc34)CC2)cc1	HCMV antiviral -105.6, FMDV inh 10µM
O=c1[nH]c2ccccc2cc1CN(c1ccccc1)S(=O)(=O)c1ccccc1	HCMV antiviral -64
COC(=O)c1ccc(C(=O)OC)c(NC(=O)N2CC3CCCN3c3ccccc32)c1 (centres undefined)	none (no result: RE007 growth inh, FBPA Giardia inh)
O=C(CSc1ncnc2sc3c(c12)CCCCC3)NCc1ccco1	Sm TGR inh 31.6µM
CCOc1ccc2[nH]cc(C(=O)NCc3ccc(F)cc3)c(=O)c2c1	HCMV antiviral -71.0
COc1ccc(C(=O)NCC(=O)N=Nc2c(O)n(C)c3ccccc23)cc1OC	HCMV antiviral -61
CSc1ccc(CN(C)CC(=O)Nc2c(F)cccc2F)cc1	FBPA Giardia inh 20µM
CCn1cc(C(=O)NC(C)c2ccccc2)c(=O)c2cc(S(=O)(=O)N3CCc4ccccc4C3)ccc21 (centres undefined)	none (no result: RE007 growth inh, FBPA Giardia inh)

Screening data: PubChem, National Center for Advancing Translational Sciences (NCATS)
